From ChEMBL document CHEMBL1961873, “Compounds: GSK PKIS; Assays: Nanosyn kinase panel” (2012) come the findings set out here.

The structures appear in SMILES notation.

Test [1] concerns the target Protein kinase C gamma type (Homo sapiens) (UniProt P05129). The following applies: at 1 µM.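 Further: each value is an averaged percent inhibition of the enzyme.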
The target in test [2] is T1, Protein kinase C iota type (Homo sapiens) (UniProt P41743).
T1 sequence (whole entry): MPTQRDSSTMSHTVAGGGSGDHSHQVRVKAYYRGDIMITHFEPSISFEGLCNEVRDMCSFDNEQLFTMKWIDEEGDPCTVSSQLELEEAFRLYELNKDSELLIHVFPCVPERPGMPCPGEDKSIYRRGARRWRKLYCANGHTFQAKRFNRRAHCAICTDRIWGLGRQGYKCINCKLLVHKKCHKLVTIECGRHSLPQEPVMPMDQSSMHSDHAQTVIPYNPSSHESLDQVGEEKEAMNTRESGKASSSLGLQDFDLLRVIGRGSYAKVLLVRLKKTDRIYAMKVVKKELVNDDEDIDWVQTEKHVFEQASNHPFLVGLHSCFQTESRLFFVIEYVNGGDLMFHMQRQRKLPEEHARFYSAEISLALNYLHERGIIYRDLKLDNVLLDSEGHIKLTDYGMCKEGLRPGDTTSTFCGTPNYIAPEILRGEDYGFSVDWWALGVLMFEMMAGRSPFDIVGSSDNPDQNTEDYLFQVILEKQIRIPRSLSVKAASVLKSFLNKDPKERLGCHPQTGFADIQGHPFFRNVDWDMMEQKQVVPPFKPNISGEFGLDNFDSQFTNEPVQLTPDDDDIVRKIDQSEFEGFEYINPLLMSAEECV
The following applies: at 0.1 µM.

For test [3], the target named is T1, Protein kinase C iota type (Homo sapiens). The following applies: at 1 µM.
Test [4] concerns the target Protein kinase C theta type (Homo sapiens) (UniProt Q04759). The settings on record: at 0.1 µM.
For test [5] the target is unchanged. The following applies: at 1 µM.
Test [6] deals with Protein kinase C beta type (Homo sapiens) (UniProt P05771). The settings on record: at 0.1 µM.
Sequence of Protein kinase C beta type (Homo sapiens) (P05771 2-671 limits assumed): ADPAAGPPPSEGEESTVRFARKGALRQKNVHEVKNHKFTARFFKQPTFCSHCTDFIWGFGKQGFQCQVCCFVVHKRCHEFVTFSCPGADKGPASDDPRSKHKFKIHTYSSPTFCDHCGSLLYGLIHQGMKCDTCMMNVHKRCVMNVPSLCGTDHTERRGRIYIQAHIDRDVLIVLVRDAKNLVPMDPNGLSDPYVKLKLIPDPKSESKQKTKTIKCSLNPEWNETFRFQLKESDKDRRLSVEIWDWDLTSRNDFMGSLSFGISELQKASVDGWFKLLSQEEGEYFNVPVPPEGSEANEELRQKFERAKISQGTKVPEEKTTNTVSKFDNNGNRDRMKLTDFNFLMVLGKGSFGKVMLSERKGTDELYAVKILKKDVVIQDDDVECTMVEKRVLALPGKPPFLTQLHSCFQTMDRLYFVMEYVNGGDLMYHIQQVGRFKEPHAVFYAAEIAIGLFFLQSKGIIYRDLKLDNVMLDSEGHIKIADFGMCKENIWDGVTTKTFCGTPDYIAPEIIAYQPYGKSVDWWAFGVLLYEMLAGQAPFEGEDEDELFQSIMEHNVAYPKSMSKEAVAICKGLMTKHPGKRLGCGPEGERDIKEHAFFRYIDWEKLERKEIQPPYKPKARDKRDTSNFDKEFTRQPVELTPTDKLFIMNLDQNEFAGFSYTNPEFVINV
Test [7] shares this target. The following applies: at 1 µM.
The target in test [8] is T2, Serine/threonine-protein kinase D1 (Homo sapiens) (UniProt Q15139).
T2 sequence (whole entry): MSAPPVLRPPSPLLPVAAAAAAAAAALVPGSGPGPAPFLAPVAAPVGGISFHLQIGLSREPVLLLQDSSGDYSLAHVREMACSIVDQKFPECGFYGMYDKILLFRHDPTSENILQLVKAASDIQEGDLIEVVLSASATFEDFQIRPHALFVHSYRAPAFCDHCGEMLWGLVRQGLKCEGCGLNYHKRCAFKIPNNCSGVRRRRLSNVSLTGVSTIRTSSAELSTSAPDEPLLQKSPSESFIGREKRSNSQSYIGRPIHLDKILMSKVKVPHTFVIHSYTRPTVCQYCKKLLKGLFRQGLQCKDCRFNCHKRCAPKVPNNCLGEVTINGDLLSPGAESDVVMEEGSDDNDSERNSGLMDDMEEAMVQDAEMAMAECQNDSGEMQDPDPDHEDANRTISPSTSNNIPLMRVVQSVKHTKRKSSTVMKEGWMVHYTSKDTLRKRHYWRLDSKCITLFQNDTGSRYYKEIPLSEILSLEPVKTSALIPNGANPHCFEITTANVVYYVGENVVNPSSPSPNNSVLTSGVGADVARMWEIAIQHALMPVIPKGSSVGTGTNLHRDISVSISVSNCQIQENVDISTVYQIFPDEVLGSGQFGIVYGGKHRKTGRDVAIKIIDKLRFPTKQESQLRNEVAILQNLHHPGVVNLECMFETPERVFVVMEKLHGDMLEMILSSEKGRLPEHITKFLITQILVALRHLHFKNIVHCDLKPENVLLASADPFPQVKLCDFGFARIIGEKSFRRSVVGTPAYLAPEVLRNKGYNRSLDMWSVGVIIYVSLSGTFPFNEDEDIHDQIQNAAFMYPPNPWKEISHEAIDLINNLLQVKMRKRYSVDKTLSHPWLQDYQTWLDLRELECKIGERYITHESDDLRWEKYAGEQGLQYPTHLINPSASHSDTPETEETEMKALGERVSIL
The settings on record: at 0.1 µM.

Test [9] addresses T2, Serine/threonine-protein kinase D1 (Homo sapiens). The settings on record: at 1 µM.
Test [10] addresses T3, Serine/threonine-protein kinase D2 (Homo sapiens) (UniProt Q9BZL6).
T3 sequence (whole entry): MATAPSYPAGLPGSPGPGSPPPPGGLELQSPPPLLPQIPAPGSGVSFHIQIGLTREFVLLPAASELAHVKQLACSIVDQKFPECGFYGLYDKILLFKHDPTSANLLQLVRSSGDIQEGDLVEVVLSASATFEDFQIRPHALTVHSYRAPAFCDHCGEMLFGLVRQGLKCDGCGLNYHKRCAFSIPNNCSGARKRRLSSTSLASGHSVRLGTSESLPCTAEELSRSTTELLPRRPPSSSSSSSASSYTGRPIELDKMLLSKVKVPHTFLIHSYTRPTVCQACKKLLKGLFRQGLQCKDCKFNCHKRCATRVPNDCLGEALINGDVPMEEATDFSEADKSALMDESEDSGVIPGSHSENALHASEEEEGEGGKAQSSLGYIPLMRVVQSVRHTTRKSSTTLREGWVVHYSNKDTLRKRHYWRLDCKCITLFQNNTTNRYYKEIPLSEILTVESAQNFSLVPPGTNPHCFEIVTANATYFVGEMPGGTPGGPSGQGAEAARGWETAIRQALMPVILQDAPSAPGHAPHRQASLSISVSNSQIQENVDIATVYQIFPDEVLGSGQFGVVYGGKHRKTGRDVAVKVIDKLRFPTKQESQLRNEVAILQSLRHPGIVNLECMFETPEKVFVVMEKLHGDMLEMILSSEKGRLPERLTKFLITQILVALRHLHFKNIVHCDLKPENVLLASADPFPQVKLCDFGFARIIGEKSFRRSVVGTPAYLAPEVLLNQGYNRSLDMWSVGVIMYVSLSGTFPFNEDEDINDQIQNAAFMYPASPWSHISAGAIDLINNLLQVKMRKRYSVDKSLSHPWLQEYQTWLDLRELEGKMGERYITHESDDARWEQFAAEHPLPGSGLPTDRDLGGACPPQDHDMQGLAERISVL
The settings on record: at 0.1 µM.

Test [11] concerns the target T3, Serine/threonine-protein kinase D2 (Homo sapiens). The following applies: at 1 µM.
Test [12] concerns the target T4, Serine/threonine-protein kinase D3 (Homo sapiens) (UniProt O94806).
T4 sequence (whole entry): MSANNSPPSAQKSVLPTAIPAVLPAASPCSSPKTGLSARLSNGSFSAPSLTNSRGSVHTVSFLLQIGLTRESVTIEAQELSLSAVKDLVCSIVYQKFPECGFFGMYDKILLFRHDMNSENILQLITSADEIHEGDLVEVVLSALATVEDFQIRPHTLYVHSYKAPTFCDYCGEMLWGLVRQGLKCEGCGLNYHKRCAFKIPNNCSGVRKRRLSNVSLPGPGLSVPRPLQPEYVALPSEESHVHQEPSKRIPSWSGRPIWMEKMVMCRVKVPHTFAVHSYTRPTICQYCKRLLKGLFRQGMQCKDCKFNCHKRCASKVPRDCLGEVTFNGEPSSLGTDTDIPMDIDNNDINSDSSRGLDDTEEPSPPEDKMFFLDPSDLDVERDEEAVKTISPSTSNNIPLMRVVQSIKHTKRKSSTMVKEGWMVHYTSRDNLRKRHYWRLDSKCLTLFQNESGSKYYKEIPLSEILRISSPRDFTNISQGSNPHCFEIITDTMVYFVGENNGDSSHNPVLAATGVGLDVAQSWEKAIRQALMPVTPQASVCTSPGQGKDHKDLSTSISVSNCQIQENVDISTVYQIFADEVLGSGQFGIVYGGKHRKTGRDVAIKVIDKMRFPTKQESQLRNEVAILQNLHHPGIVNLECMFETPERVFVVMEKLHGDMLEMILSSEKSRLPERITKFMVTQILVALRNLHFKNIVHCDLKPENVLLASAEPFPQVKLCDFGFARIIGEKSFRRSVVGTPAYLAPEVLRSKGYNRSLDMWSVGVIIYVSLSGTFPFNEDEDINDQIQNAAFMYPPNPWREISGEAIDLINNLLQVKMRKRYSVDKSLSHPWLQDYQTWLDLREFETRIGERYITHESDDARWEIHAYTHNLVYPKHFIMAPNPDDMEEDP
The settings on record: at 0.1 µM.

The target of test [13] is T4, Serine/threonine-protein kinase D3 (Homo sapiens). The settings on record: at 1 µM.
In test [14] the target is T5, cGMP-dependent protein kinase 1 (Homo sapiens) (UniProt Q13976).
T5 sequence (whole entry): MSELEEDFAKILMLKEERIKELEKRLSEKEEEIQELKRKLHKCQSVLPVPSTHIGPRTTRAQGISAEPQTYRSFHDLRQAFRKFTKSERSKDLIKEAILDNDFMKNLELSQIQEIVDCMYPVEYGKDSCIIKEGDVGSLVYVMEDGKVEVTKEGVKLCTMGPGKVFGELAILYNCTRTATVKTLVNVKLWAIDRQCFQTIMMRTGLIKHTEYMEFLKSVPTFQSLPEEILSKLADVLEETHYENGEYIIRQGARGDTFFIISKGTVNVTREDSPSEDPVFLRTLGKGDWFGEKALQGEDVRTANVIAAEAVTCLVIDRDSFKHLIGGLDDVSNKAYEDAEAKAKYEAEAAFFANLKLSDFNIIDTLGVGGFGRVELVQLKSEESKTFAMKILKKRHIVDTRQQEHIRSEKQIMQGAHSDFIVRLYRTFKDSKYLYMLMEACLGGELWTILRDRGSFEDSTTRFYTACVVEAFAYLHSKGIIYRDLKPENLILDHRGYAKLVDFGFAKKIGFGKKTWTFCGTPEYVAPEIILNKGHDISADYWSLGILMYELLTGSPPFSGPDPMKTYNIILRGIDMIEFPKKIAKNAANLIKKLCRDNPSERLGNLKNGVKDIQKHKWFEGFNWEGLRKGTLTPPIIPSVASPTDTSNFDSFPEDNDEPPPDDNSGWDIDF
The settings on record: at 0.1 µM.

Test [15] concerns the target T5, cGMP-dependent protein kinase 1 (Homo sapiens). The following applies: at 1 µM.
The target of test [16] is T6, cGMP-dependent protein kinase 2 (Homo sapiens) (UniProt Q13237).
T6 sequence (whole entry): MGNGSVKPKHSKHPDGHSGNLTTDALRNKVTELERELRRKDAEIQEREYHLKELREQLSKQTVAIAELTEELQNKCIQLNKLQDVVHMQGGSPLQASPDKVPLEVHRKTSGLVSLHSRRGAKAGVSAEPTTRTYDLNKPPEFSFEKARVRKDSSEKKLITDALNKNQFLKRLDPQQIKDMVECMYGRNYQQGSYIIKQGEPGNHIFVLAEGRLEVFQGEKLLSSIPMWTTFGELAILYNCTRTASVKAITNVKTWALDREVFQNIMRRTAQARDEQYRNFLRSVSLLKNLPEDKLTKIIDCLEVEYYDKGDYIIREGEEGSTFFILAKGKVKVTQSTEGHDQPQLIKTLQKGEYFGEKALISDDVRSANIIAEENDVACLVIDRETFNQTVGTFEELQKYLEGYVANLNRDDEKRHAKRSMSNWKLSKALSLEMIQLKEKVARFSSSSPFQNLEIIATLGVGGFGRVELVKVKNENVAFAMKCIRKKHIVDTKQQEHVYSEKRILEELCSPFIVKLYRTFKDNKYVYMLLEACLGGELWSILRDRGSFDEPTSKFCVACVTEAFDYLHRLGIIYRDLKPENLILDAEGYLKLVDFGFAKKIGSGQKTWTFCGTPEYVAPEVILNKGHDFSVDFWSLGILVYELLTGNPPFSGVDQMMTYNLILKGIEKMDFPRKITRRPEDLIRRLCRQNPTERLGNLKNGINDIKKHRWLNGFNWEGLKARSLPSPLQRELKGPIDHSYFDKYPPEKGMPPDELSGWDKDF
The following applies: at 0.1 µM.

The target of test [17] is T6, cGMP-dependent protein kinase 2 (Homo sapiens). The settings on record: at 1 µM.
Test [18] has as its target T7, cAMP-dependent protein kinase catalytic subunit PRKX (Homo sapiens) (UniProt P51817).
T7 sequence (whole entry): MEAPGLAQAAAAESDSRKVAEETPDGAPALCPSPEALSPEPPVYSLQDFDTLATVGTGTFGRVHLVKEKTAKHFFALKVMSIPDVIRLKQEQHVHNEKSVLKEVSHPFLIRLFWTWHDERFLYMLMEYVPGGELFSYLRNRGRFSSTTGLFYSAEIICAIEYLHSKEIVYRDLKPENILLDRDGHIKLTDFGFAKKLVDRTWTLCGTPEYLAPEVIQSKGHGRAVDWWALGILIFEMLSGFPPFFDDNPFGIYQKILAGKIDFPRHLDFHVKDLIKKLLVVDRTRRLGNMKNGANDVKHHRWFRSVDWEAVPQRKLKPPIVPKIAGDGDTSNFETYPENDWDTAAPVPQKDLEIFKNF
The settings on record: at 0.1 µM.

Test [19] concerns the target T7, cAMP-dependent protein kinase catalytic subunit PRKX (Homo sapiens). The settings on record: at 1 µM.
Test [20] deals with Rho-associated protein kinase 1 (Homo sapiens) (UniProt Q13464). The following applies: at 0.1 µM.
Sequence of Rho-associated protein kinase 1 (Homo sapiens) (Q13464 2-1354 limits assumed): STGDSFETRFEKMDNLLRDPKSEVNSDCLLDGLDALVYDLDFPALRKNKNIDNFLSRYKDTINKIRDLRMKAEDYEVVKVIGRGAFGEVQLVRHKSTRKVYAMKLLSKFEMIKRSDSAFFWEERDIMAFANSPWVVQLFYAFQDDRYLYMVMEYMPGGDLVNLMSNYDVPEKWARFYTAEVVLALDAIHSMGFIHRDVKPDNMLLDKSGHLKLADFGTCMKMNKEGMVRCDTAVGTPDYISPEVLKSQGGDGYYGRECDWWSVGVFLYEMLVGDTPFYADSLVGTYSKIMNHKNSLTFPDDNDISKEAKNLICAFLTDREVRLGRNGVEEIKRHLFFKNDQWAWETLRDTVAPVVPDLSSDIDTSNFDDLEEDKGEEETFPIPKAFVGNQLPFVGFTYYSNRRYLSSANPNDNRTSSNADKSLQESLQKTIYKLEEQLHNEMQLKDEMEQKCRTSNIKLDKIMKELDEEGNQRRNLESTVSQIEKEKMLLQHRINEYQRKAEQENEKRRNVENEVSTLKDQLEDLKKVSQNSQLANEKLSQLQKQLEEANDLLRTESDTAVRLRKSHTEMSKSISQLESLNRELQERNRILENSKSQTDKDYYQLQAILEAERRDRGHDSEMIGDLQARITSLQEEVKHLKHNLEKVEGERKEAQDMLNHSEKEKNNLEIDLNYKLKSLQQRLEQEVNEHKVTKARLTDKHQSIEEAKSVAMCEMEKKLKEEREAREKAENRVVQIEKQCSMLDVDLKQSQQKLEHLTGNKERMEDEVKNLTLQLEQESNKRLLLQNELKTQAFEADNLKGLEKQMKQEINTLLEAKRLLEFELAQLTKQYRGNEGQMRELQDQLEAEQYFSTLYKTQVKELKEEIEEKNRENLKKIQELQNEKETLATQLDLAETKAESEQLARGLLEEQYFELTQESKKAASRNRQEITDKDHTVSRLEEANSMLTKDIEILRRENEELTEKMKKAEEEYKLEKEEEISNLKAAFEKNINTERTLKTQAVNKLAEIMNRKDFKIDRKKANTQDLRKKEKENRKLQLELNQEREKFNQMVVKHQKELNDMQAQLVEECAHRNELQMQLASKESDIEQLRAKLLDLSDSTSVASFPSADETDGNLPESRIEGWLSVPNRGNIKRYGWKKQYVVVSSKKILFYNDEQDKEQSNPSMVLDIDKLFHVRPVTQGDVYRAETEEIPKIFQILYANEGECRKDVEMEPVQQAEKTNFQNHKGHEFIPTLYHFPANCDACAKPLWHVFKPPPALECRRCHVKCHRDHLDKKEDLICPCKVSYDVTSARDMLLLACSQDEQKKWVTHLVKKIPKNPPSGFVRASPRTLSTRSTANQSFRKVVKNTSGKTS

Sequence of Protein kinase C theta type (Homo sapiens) (Q04759 whole entry, looked up): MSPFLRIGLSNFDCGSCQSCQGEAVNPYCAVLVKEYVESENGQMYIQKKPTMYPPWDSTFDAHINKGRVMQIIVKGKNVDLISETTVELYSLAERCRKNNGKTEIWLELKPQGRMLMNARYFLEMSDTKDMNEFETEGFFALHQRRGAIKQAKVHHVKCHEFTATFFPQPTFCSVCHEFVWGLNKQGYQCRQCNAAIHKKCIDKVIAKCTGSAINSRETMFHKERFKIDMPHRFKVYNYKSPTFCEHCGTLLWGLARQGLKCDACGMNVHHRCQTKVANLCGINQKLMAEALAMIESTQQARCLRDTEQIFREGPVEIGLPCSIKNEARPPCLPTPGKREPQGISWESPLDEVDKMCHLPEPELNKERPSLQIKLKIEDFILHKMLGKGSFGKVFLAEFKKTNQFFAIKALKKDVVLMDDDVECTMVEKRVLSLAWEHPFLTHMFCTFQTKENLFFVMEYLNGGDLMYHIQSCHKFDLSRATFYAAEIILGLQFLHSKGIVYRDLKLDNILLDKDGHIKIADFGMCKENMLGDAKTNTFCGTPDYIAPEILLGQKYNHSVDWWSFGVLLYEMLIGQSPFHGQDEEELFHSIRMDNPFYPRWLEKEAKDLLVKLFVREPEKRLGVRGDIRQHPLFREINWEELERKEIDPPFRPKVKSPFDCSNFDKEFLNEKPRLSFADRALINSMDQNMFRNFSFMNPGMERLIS

For the compound `NCc1ccc(-n2c(-c3nonc3N)nc3cnccc32)cc1`, the inhibition in test [1] came out at 42.1%; in test [2], 4.36%; in test [3], 27.5%; in test [4], 17.2%; in [5], 59.4%; in test [6], 7.63%. Also, the inhibition in test [7] was found to be 37.7%; in [8], 8.16%; in test [9], 41%; in test [10], 8.58%; in test [11] it was 41.3%; in [12], 8.56%. Moreover, the inhibition stood at 40% in test [13]; 6.05% in test [14]; 26.6% in test [15]; 16% in test [16]; 60.2% in test [17]; 5.92% in test [18]. Also, the inhibition in test [19] turned out to be 29.4%; in [20], 80.6%.

The inhibition is how much of the control response was suppressed. A higher inhibition goes with strong suppression.
